Hit rate of the full screen: of about 330,000 compounds, about 520 (0.16%) were called active. The full list was thinned out, with actives kept by preference. Values without a mark were called inactive.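 Rule for the calls: active = inhibition of at least 50% in every replicate; inconclusive = best replicate reaches 50% inhibition but some replicates fall short; inactive = the rest.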
These compounds were tested against Histone acetyltransferase RTT109 (Candida albicans (strain SC5314 / ATCC MYA-2876)) (UniProt Q5AAJ8) (assay: inhibitors of C. albicans Rtt109/Vps75 HAT, primary screen, biochemical, ThioGlo CoA-SH fluorescence, plate reader (AID 540336)). Conditions: purified Rtt109/Vps75, ThioGlo CoA-SH fluorescence, 4 h; at 34.9 µM; hits give high values.
Chain of Histone acetyltransferase RTT109 (Candida albicans (strain SC5314 / ATCC MYA-2876)) (Q5AAJ8 whole entry, looked up): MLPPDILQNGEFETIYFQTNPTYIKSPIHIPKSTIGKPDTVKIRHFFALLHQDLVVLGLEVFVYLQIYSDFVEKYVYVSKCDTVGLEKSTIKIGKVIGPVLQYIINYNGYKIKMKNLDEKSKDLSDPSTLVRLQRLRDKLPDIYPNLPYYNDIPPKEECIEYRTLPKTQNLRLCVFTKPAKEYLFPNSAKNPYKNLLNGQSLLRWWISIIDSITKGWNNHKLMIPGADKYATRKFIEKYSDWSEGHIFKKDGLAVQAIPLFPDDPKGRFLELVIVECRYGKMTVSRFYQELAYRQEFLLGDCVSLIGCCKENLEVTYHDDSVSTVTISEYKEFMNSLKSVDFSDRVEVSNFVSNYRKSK

Structure (SMILES) | inhibition
COc1cc(C(=O)N2CCN(S(=O)(=O)c3ccc(C(C)C)cc3)CC2)ccc1OCC(=O)N1CCOCC1 | -4.48%
NC(=S)NN=C1CCCC(C(F)(F)F)C1 (centres undefined) | 6.12%
CC(C(=O)Nc1ccc(O)c(C(=O)O)c1)N1C(=O)/C(=C/c2cccs2)SC1=S (centres undefined) | 81.1% (active)
O=C(NCC(=O)N1CCCC(C(F)(F)F)C1)c1ccccc1F (centres undefined) | -12.6%
COc1cc(OC)c(C(=O)NNC(=O)c2ccc(NS(=O)(=O)c3cccs3)cc2)cc1OC | -0.841%
CC1=NN(/C(=N\c2nnc(C)s2)Nc2ccccc2)[C@H](c2ccc(C)cc2)S1 | -10.9%
CC(C)c1ccc(C=NNc2ccc([N+](=O)[O-])cn2)cc1 | 4.1%
COc1ccccc1NC(=O)C[n+]1ccccc1 | -9.21%
CCOc1cc2ccccc2cc1C(=O)Nc1ccccn1 | -0.763%
CC(=O)OCC(=O)C1(O)CCC2C3CC(C)C4=CC(=O)CCC4(C)C3C(O)CC21C (centres undefined) | -0.0615%
COc1ccccc1NC(=O)CSc1nc2sc3c(c2c(=O)n1-c1ccccc1)CCN(C)C3 | 59.4% (active)
CC1CN(Cc2ccco2)C(=S)N(c2ccccc2)C1=O (centres undefined) | 3.62%
COc1ccc(-n2nc3c(c2NC(=O)c2ccc(N4C(=O)CCC4=O)cc2)CSC3)cc1 | 57.3% (active)
N#CCSc1nc2c(c(=O)n1Cc1ccccc1)C1(CCCC1)Cc1ccccc1-2 | 8.15%
CN(C)/C=C(/C(=O)c1ccccc1)S(=O)(=O)c1ccc(Cl)cc1 | 0.945%
O=[N+]([O-])c1ccc(COc2ccccc2CN2CCOCC2)cc1 | 9.55%
COc1cc2c(cc1OC)C1C(=O)c3cc(OS(C)(=O)=O)c(OC)cc3C1N(C)C2=O (centres undefined) | -1.27%
COc1cc(/C=C/C(=O)OCC(=O)NC2CC2)cc(OC)c1OC | 10.9%
CCn1c(SCC(=O)Nc2ccc(Br)cc2)nc2sc3c(c2c1=O)CCN(C)C3 | 51.8% (active)
O=C(Nc1c(Br)cc2c(c1Br)Cc1ccccc1-2)C(F)(F)F | -19.3%
O=C(CCCN1C(=O)/C(=C/c2cccs2)SC1=S)Nc1ccc(O)cc1 | 3.39%
Cc1ccc(SC(CC(=O)c2ccc(C(C)(C)C)cc2)C(=O)O)cc1 (centres undefined) | 142% (active)

Structure (SMILES) | inhibition
CC(=O)Oc1ccc(OC(C)=O)c2c1C1C=CC2CC1 | -1.25%
CC1(C)N=C(N)NC(Nc2ccc(Cl)cc2)=N1 | -1.08%
COc1ccc(/C=C2/CCCc3ccccc3C2=O)cc1 | -1.83%
COc1cccc(-c2ccc(C#N)c(SCC(=O)NCCc3ccc(Cl)cc3)n2)c1 | 58.6% (active)
O=C(O)c1ccc([N+](=O)[O-])cc1Sc1ccsc1 | -13.5%
Cc1nn(-c2ncccn2)c2c1C(=O)CC(C)(C)C2Br (centres undefined) | 8.81%
CCN1CCC(O)(/C=C/c2ccc(C)cc2)C(C(=O)/C=C/c2ccc(C)cc2)C1 (centres undefined) | 3.59%
CCN(CC(=O)Nc1c(F)cccc1F)C(=O)Cc1cccs1 | -5.91%
COc1cccc2oc(CCc3ccccc3)cc(=O)c12 | -16.8%
O=C(COc1ccccc1)Nc1ccc(C(=O)N2CCCC2)cc1 | 28.7%
O=C(c1ccc2c(c1)C(=O)N(Cc1ccncc1)C2=O)N1CCN(S(=O)(=O)c2ccc(OC(F)(F)F)cc2)CC1 | 5.03%
COc1ccc(CCNC(=O)CSc2nc(-c3ccc(OC)c(OC)c3)ccc2C#N)cc1 | 0.0988%
Cc1ccc2[nH]c(=O)c(CN(CCCN(C)C)C(=O)Nc3cccc(Cl)c3)cc2c1 | 6.58%
O=C(OCCOc1ccccc1F)c1cc(S(=O)(=O)N2CCOCC2)ccc1F | -4.81%
COc1ccc(Cn2cc(CN3CCS(=O)(=O)N(Cc4ccc(-c5cccc(Cl)c5)cc4)C(C)C3=O)nn2)cc1 (centres undefined) | 11.2%
COC(=O)c1ccc(CNC(=O)Cn2cc(C)c(=O)[nH]c2=O)cc1 | -6.85%
Cc1cccc(C=CC(=O)c2ccc(Cl)cc2)c1 | -3.33%
Cc1cccc(-n2c(=O)c3c(C)c(C)sc3n(CC(N)=O)c2=O)c1 | -1.94%
CCC(=O)N(CCc1ccccc1)Cc1cc2cc(C)ccc2[nH]c1=O | 54.1% (active)
CN(C)CCNC(=O)c1ccc(Cl)c2cc3ccccc3nc12 | 0.27%
CN(C)C(CNC(=O)c1cc2ccccc2o1)c1ccccc1 (centres undefined) | 2.45%
NC(=O)c1ncn([C@@H]2O[C@H](CN=C3NS(=O)(=O)c4ccccc43)[C@@H](O)[C@H]2O)n1 | -1.34%
